An excerpt weighted towards active compounds, which were near 4.7% of everything screened.
D1 ag: Allosteric Agonists of the Human D1 Dopamine Receptor: qHTS. HEK293 T-REx D1 cells, calcium flux, agonist mode. activation, % at 2 µM. 1% of 360,000 active. AID 504660, 2011; further: 0% is about no effect
Target sequence (P21728 whole entry, looked up): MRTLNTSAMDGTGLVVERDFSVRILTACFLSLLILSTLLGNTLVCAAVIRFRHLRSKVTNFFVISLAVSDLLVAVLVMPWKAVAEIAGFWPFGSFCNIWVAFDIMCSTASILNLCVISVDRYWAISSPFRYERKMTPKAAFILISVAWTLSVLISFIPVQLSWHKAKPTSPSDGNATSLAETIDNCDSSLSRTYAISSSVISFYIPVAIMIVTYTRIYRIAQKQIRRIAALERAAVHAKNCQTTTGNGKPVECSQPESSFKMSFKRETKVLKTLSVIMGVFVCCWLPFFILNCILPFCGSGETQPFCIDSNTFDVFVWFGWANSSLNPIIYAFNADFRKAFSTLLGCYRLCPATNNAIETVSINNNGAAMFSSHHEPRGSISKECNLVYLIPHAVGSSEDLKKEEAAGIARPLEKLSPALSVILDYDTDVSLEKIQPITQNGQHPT
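Inducible HEK293 T-REx D1 cells, force-coupled to calcium signalling, were plated at 4000 cells/well with tetracycline and held overnight at 30 C. After no-wash calcium dye loading, compound-evoked calcium rise over 180 s flagged agonists.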
D1 antag: Antagonist of Human D 1 Dopamine Receptor: qHTS; HEK293 TREx D1 cells, calcium flux, dopamine EC80; active compounds read low; activity change, negative = inhibition, % at 10 µM; 3.2% of 360,000 active; in the data active means activity change below about -30%; further: on the % scale 0 is the no-effect control and ±100 the full control effect
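Allosteric or orthosteric antagonism assessed as attenuation of the calcium response to EC80 dopamine, added 180 s after compound, in induced HEK293 Trex D1 cells loaded with no-wash calcium dye.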
D1 potentiator: Potentiators of Human D1 Dopamine Receptor: qHTS | potentiation, % at 10 µM | 0.036% of 360,000 active | AID 504651, 2011 | HEK293 TREx D1 cells, calcium flux, dopamine EC20 potentiation | D(1A) dopamine receptor (Homo sapiens), P21728; in the data active means potentiation above about 30%; further: 0% is about no effect
TRHR ag: qHTS for Small Molecule Agonists and Allosteric Enhancers of Human TRH Receptor: Primary Screen for Agonists; Thyrotropin-releasing hormone receptor (Homo sapiens), P34981; TRHR cells, calcium flux fluo-8, FDSS agonist mode; activation, % at 2 µM; 0.18% of 360,000 active; AID 493084, 2011; further: 0% is about no effect
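Agonist-mode FDSS calcium read (Ex 480/Em 530, 1 s cycles) in 1536-well TRHR cells with fluo-8 dye, after 10-cycle baseline and 23 nL compound addition; TRH at EC20 (10 nM final) added afterwards for the enhancer phase.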
TRHR PAM: qHTS for Small Molecule Agonists and Allosteric Enhancers of Human TRH Receptor: Primary Screen for Enhancers; Thyrotropin-releasing hormone receptor (Homo sapiens), P34981; TRHR cells, fluo-8 calcium fluorescence, EC20 TRH enhancement; enhancement, % at 2 µM; 0.66% of 360,000 active; in the data active means enhancement above about 30%; further: 0% is about no effect
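TRHR-expressing cells loaded with fluo-8 calcium dye were read kinetically (ex 480/em 530) during compound addition, then stimulated with an EC20 of TRH (10 nM final). Enhancement of the Gq-mediated intracellular calcium response was scored.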
Numbers without * were called inactive. Unless noted, no stated cut-off is given here; in the data, active means activation above about 30%; inactive means the rest.

Screening Cc1ccc2c(c1)C(=O)CC(O)(C(F)(F)F)O2 (stereo not drawn) returned D1 ag 1, D1 antag -6, D1 potentiator -5, TRHR ag 0 and TRHR PAM -1.
For NC1=NN=C(N2N=C(c3ccc(Br)cc3)CC2(O)C(F)(F)F)n2ncnc2C1 (stereo not drawn) the results were D1 ag 2, D1 antag -45*, D1 potentiator -8, TRHR ag 0 and TRHR PAM -8.
For CCC(=O)N1CCc2cc(S(=O)(=O)NC(CC(C)C)C(=O)NCc3ccc(F)cc3)ccc21 (stereo not drawn) the results were D1 ag -1, D1 antag -40*, D1 potentiator 4, TRHR ag -1 and TRHR PAM 12.
`Cc1cc(C)c(S(=O)(=O)c2ccc(C(C)(C)C)cc2)c(Cl)n1` gave D1 ag 34*, D1 antag -27, D1 potentiator -7, TRHR ag 0 and TRHR PAM 9.
COc1ccc(N=Nc2nc3ccc(Br)cc3n2C)cc1 was read as D1 ag 343*, D1 antag 24, D1 potentiator 1, TRHR ag 0 and TRHR PAM 4.
`CNC(=O)C1CCC(Cn2c(=O)c3sccc3n(CC(=O)N3CCC(C)CC3)c2=O)CC1` (stereo not drawn) gave D1 ag 1, D1 antag -8, D1 potentiator 3, TRHR ag 0 and TRHR PAM 2.
Screening O=S(=O)(c1ccc2c(c1)C(O)c1ccccc1CC2)C(F)(F)F (stereo not drawn) returned D1 ag 3, D1 antag -23, D1 potentiator -5, TRHR ag 0 and TRHR PAM 0.
`COc1cc(N2CCCC2)c(OC)cc1/C=C1/NC(=S)NC1=O` gave D1 ag 183*, D1 antag -35*, D1 potentiator -2, TRHR ag 71* and TRHR PAM 6.
`COc1ccc(C)cc1NC(=O)C(CCSC)NS(=O)(=O)c1ccc2c(c1)oc(=O)n2C` (stereo not drawn) gave D1 ag -1, D1 antag -5, D1 potentiator -2, TRHR ag 0 and TRHR PAM -7.
`CC1(C)C2CCC1(CS(=O)(=O)N1CCC(C(N)=O)CC1)C(=O)C2` (stereo not drawn) gave D1 ag 4, D1 antag 13, D1 potentiator -4, TRHR ag 1 and TRHR PAM 2.
CC(=O)Nc1ccc(S(=O)(=O)N2CCC(c3nnc(-c4ccc(C)cc4)o3)CC2)cc1 was read as D1 ag 2, D1 antag -33*, D1 potentiator -13, TRHR ag 0 and TRHR PAM 1.
O=C(O)c1cccnc1C(=O)N1CCc2c([nH]c3ccccc23)C1C(F)(F)F (stereo not drawn) was read as D1 ag 2, D1 antag 13, D1 potentiator 0, TRHR ag -1 and TRHR PAM -5.
For COc1ccc(CCNC(=O)Cn2nnc(-c3cccc(C(F)(F)F)c3)n2)cc1OC the results were D1 ag 4, D1 antag -1, D1 potentiator -2, TRHR ag 0 and TRHR PAM -2.
`Cc1cc2nc(-c3ccc(NC(=O)C(C)C)cc3)oc2cc1C` gave D1 ag 1, D1 antag -33*, D1 potentiator -2, TRHR ag 0 and TRHR PAM -2.
Screening CCOc1ccc(CC(=O)Nc2c(C(=O)c3ccccc3)oc3ccc(OC)cc23)cc1OCC returned D1 ag 0, D1 antag -9, D1 potentiator -4, TRHR ag 1 and TRHR PAM 6.
CSCCC(NC(=O)c1ccco1)C(=O)OC(C)C(=O)NC(=O)NC1CCCCC1 (stereo not drawn) was read as D1 ag 1, D1 antag 3, D1 potentiator -4, TRHR ag 52* and TRHR PAM -2.
COc1ccc(CCNC(=O)CCc2c(C)nc3cc(-c4cccc(F)c4)nn3c2C)cc1OC was read as D1 ag 2, D1 antag -34*, D1 potentiator 0, TRHR ag 0 and TRHR PAM 6.
`Cc1cccc(/N=C/c2nc(-c3ccccc3Br)oc2O)n1` gave D1 ag -3, D1 antag -14, D1 potentiator -1, TRHR ag 0 and TRHR PAM 1.
For CC(=O)c1ccc(Nc2c3c(c(C#N)c4nc5ccccc5n24)CCC3)cc1 the results were D1 ag 5, D1 antag 0, D1 potentiator -2, TRHR ag 10 and TRHR PAM 10.
Screening Cc1cc2cc(CN(Cc3cccs3)C(c3nnnn3C(C)(C)C)C(C)C)c3nnnn3c2cc1C (stereo not drawn) returned D1 ag 1, D1 antag -5, D1 potentiator -6, TRHR ag 2 and TRHR PAM 5.
Screening O=C(CSc1nc2ccccc2n1Cc1cccc(Cl)c1)N1CCN(c2ccc(F)cc2)CC1 returned D1 ag 5, D1 antag -14, D1 potentiator -1, TRHR ag 0 and TRHR PAM 10.
Screening O=C(CCCN1C(=O)S/C(=C\C=C\c2ccccc2)C1=O)Nc1ccc(O)cc1 returned D1 ag 14, D1 antag -31*, D1 potentiator 0, TRHR ag -1 and TRHR PAM 5.
COc1ccc(-n2cc(CNC3CCN(C)CC3)c(-c3cccc(F)c3)n2)cc1 was read as D1 ag 46*, D1 antag 2, D1 potentiator -2, TRHR ag 8 and TRHR PAM 9.
`Oc1ccc(Br)cc1C1C=C(c2ccc3c(c2)OCO3)NC(c2cccc(F)c2)N1` (stereo not drawn) gave D1 ag 18, D1 antag -9, D1 potentiator -5, TRHR ag 0 and TRHR PAM 7.
Screening COc1ccc(C(=O)N2CCc3cc4c(cc3C2C)OCCCO4)cc1 (stereo not drawn) returned D1 ag -1, D1 antag 1, D1 potentiator -2, TRHR ag 1 and TRHR PAM -7.
CCCc1cc(C(=O)Nc2ccc(C(=O)c3ccccc3)cc2)n(C)n1 was read as D1 ag 14, D1 antag -32*, D1 potentiator -12, TRHR ag 3 and TRHR PAM -9.
Screening CCn1c(C(Cc2ccccc2)NC(=O)COC)nc2ccccc21 (stereo not drawn) returned D1 ag -3, D1 antag -30*, D1 potentiator -8, TRHR ag 0 and TRHR PAM -7.
Screening COc1ccc(CCNCC(O)COc2ccc(Cl)cc2)cc1OC (stereo not drawn) returned D1 ag 17, D1 antag 11, D1 potentiator -7, TRHR ag 5 and TRHR PAM 4.
Screening COC(=O)[C@H]1[C@H]2C[C@@H]3c4[nH]c5cc(OC)ccc5c4CCN3C[C@H]2C[C@@H](OC(=O)c2ccc(N)cc2)[C@@H]1OC returned D1 ag 3, D1 antag -66*, D1 potentiator 4, TRHR ag 2 and TRHR PAM 15.
